From article PMC4336329 (PLoS ONE, 2015)
In all, about 310,000 compounds went through this assay and about 14,000 (4.5%) showed an effect of 50% or more. The effect is printed as a negative number. Only a selection was taken, and strong results are over-represented in it overall.

Molecular target: human ether-à-go-go-related gene (hERG) potassium channel (human, UniProt Q12809)
Test: primary screen, population patch clamp on CHO cells stably expressing hERG; higher = less effect of the substance
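Also: peak tail current of the secondary pulse compared with the same well before compound.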

Chain of human ether-à-go-go-related gene (hERG) potassium channel (Q12809 whole entry, looked up): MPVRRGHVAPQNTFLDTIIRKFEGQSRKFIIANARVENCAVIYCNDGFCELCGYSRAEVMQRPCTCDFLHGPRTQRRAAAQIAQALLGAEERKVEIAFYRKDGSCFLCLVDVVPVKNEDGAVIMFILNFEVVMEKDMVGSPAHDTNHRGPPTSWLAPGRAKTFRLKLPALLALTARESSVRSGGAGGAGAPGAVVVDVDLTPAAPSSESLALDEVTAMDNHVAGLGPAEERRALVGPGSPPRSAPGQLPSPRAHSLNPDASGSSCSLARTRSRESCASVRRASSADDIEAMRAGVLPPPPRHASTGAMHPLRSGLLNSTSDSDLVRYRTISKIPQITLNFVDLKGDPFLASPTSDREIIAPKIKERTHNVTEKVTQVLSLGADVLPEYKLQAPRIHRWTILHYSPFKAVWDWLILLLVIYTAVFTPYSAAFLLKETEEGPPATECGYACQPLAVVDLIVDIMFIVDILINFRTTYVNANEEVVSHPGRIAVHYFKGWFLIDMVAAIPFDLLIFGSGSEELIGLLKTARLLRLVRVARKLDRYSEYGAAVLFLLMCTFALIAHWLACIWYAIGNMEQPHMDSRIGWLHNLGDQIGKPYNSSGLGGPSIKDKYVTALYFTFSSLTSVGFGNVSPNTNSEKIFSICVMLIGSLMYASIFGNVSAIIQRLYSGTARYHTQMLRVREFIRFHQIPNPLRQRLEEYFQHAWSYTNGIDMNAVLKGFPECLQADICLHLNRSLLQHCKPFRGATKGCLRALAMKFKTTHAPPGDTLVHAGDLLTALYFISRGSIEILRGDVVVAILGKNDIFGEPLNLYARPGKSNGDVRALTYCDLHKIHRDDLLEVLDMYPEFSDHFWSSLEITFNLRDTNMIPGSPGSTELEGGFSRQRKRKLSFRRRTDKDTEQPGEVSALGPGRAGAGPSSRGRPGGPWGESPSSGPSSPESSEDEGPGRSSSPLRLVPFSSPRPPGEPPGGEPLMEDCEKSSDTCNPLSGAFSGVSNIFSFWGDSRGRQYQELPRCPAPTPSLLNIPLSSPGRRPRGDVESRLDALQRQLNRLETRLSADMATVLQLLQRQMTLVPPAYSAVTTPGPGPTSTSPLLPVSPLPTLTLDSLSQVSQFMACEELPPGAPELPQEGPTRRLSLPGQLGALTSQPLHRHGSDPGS

Compound | hERG current change (%, negative = inhibition) at 10uM [%]
COc1ccc(S(=O)(=O)N2CC(O)CC2C(=O)Nc2cccnc2)cc1 (stereo not shown) | 11.1
Cc1cc(OCC(=O)NCc2ccncc2)c2c(C)c(C)c(=O)oc2c1 | -40.6
CC(=O)N1CCN(c2ccccc2NC(=O)c2ccc(Br)o2)CC1 | -54.4
c1ccc2c(c1)CCCN2Cc1nnnn1CC1CCCO1 (stereo not shown) | 7.06
Cn1c(SCC(=O)c2ccccc2)nnc1-c1ccncc1 | -0.277
Cc1ccc([N+](=O)[O-])cc1N=C(c1cccc([N+](=O)[O-])c1)N1CCOCC1 | -26
O=S1(=O)CC2SC(=S)N(c3ccccc3)C2C1 (stereo not shown) | 7.98
CNCCc1ccc(OC)c(OC)c1 | 19.4
Cc1cc(C)n(CC(=O)NNC(=O)c2ccc(NC(=O)CC#N)cc2)n1 | 5.56
CN1C(=O)c2ccc(NC(=O)CCS(=O)(=O)c3ccccc3)cc2C1=O | -3.01
CN(C)N1C(N)=C(C#N)C(c2cccc(Cl)c2)C2=C1CCCC2=O (stereo not shown) | -26.2
Cc1ccc(Nc2nc(NCCCN3CCOCC3)nc(N)c2[N+](=O)[O-])cc1 | -66.1
COc1cc2c(cc1OC)C(COc1ccccc1OC)N(C(=O)c1ccco1)CC2 (stereo not shown) | -15.6
Cc1ccccc1C(OCC(O)CN1CCC(C(N)=O)CC1)c1ccccc1 (stereo not shown) | -59.3
CC(C)=CCN1CCN(Cc2nc(-c3ccc(F)cc3)cs2)CC1CCO (stereo not shown) | -69
Cc1noc(NS(=O)(=O)c2ccc(N3CC(O)=C(c4ccccc4)C3=N)cc2)c1C | 20.5
CCC(Oc1ccccc1)C(=O)Nc1cc(Cl)ccc1-n1cncn1 (stereo not shown) | -14.1
O=C(CN1CCCCCC1)N/N=C/c1cccc(Cl)c1 | -37.5
CCOC(=O)C1(Cc2ccccc2Cl)CCN(Cc2csc(C(C)=O)c2)CC1 | -12.3
CSc1ccc(S(=O)(=O)N(CC(=O)NCc2ccccn2)c2ccc(C)cc2)cc1 | -59.3
CC(=O)C[C@@H](O)CC(=O)[C@H]1OC(=O)CC/C=C\Cc2ccccc21 | 14.4
CCOc1ccc2[nH]c(=O)c(CN(Cc3ccccc3)C(=O)N3CCCC3)cc2c1 | 9.28
Cn1c(=O)n(Cc2ccco2)c(=N)c2c3c(sc21)CCCC3 | -31.4
COc1ccc(OC)c(/C=N/NC(=O)c2ccc[n+](CC(=O)c3ccccc3)c2)c1 | 15.3
Cc1csc(NC(=O)c2ccccc2C(=O)O)n1 | -0.365
